Bioassay records: PubChem BioAssay, National Center for Advancing Translational Sciences (NCATS)
ELG1 repair inh – qHTS screen for small molecules that inhibit ELG1-dependent DNA repair in human embryonic kidney (HEK293T) cells expressing luciferase-tagged ELG1. 330,000 compounds, 2.3% hits. HEK293T ELG1-luciferase reporter, luminescence, 16 h; DNA damage induced by 5-fluorouridine. AID 504467, 2011. Potency, µM (series often up to 46.1 µM), hits mostly inhibitors; note: nearly all actives have a fitted effect of over 55% in size
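5-Fluorouridine DNA damage + compound/DMSO, 2,000 cells/well, 16 h, 37 °C/5% CO2. ONE-Glo, 30 min RT, luminescence. Readout = decrease in reporter signal.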
Giardia killer – Small Molecules that selectively kill Giardia lamblia: qHTS; 340,000 compounds, 0.15% hits; activity change, % at 7.66 µM, hits read low; Giardia lamblia trophozoite viability; in the data active = activity change below about -80%; inconclusive = between about -30% and that limit;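 note: parasites exposed to compound for two days anaerobically before the ATP read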
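Giardia lamblia trophozoites (100 cells/well) were incubated with compounds for 48 h at 37 deg C under anaerobic conditions. Viability was read as ATP content by one-step luminescence after 15-30 min at room temperature.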
TDP1 inh – qHTS Assay for Inhibitors of Tyrosyl-DNA Phosphodiesterase (TDP1). Tyrosyl-DNA phosphodiesterase 1 (Homo sapiens), Q9NUW8. Potency, µM (doses to about 130 µM), usual class: inhibitors. recombinant TDP1, AlphaScreen DNA substrate cleavage. 350,000 compounds, 0.28% hits; note: nearly all actives have a fitted effect of over 40% in size
Target sequence (Q9NUW8 whole entry, looked up): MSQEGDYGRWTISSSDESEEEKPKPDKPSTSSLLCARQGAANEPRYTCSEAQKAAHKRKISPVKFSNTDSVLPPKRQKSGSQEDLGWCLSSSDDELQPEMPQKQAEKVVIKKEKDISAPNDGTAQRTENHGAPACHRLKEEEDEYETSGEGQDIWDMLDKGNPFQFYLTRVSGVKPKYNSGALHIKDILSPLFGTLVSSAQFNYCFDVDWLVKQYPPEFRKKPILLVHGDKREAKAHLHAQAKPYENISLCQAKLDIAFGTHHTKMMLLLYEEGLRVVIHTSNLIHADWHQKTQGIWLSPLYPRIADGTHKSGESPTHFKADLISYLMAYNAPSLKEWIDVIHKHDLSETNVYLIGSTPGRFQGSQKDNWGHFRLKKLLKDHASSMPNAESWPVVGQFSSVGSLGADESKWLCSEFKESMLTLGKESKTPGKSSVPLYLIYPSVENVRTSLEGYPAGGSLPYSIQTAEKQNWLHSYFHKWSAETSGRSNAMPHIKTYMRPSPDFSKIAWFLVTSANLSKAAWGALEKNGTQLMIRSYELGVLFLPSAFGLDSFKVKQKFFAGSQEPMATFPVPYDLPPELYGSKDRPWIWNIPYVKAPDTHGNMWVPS
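Here, a 5' biotin and 3' phosphotyrosine-FITC DNA oligonucleotide reports Tdp1 activity: intact substrate bridges AlphaScreen beads, while cleavage leaves a 3' phosphate and drops signal. All incubations at room temperature.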
IL-1B inflam inh – qHTS for Inhibitors of Inflammasome Signaling: IL-1-beta AlphaLISA Primary Screen. THP-1 LPS/ATP IL-1B secretion, AlphaLISA, 16 h; stronger effect = lower value. activity change, % at 57.5 µM. 360,000 compounds, 4.7% hits; in the data active = activity change below about -50%; inconclusive = mostly about -30% to -49%
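THP-1 cells pretreated 1 hr with compounds (up to 57.5 uM final), then stimulated with LPS (250 ng/mL final) plus ATP (1.25 mM final); secreted IL-1B measured by AlphaLISA after 16 hr, decreased signal indicating inhibition.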
DT40 TDP1 CPT – qHTS for Inhibitors of human tyrosyl-DNA phosphodiesterase 1 (TDP1): qHTS in cells in presence of CPT. chicken DT40 Tdp1-/-;hTDP1 cells + 20 nM CPT, ATP luminescence, 48 h. Potency, µM (series often up to 46.2 µM), most hits filed as inhibitors. 420,000 compounds, 12% hits. AID 686979, 2013; note: nearly all actives have a fitted effect of over 55% in size
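Chicken DT40 Tdp1-/- cells complemented with human TDP1, 400 cells/well, exposed to compounds plus 20 nM camptothecin for at least 48 h at 37 C; viability read as ATP content by CellTiter-Glo luminescence.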
TDP1 cell noCPT – qHTS for Inhibitors of human tyrosyl-DNA phosphodiesterase 1 (TDP1): qHTS in cells in absence of CPT; 420,000 compounds, 15% hits; DT40 Tdp1-/- hTDP1 cells, no CPT, ATP luminescence, 48 h; Potency, µM (series often up to 46.2 µM), most hits filed as inhibitors; note: nearly all actives have a fitted effect of over 55% in size
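Luminescent ATP content (CellTiter-Glo) served as the growth readout. Knockout chicken DT40 cells expressing human TDP1 were exposed to compounds without camptothecin for a minimum 48 hr at 37 °C.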
Numbers stand for hits; - = inactive; ? = inconclusive; . = no result shown; ! = not active in a repeat; [ ] = another dose, or the depositor's remark. Compounds with a hit are over-represented: about 19% of the library has one in this group of screens. Unless noted, calls come from the whole dose curve; as a rule, active = well fitted curve in the direction sought with a large enough effect; inconclusive = small, poorly fitted or top-dose-only effect, or another doubt; inactive = no such curve, though single readings can be large; an effect the other way counts as inactive or inconclusive.

SMILES	ELG1 repair inh	Giardia killer	TDP1 inh	IL-1B inflam inh	DT40 TDP1 CPT	TDP1 cell noCPT
CN(C)C(=O)Oc1ccc2oc(=O)cc(-c3cc4ccccc4o3)c2c1	-	-	-	-	-	-
Fc1ccc(C(OCCN2CCN(C/C=C/c3ccccc3)CC2)c2ccc(F)cc2)cc1	.	.	-	.	5.2µM	3.3µM
Cc1[nH]c2ccccc2c1CCN	.	-	.	-	-	?
Clc1cccc(N2Cc3cc(-c4ccccc4)ccc3-n3nncc3C2)c1	.	.	.	-110.3	2.59µM	3.66µM
CCCCC/C=C\C/C=C\C/C=C\CCCCC(=O)NCCc1ccc(O)c(O)c1	.	.	-	.	.	.
O=C(CCN1CC2CCC(CC2)C1)c1cccs1	.	-	.	-	2.1µM	4.1µM
CCCCCC[C@H]1C(=O)O[C@H](C)[C@H](NC(=O)c2cccc(NC=O)c2O)C(=O)O[C@@H](C)[C@H]1OC(=O)CC(C)C	.	.	-[21 µM]	.	.	.
Cc1nccc2c1[nH]c1ccccc12	-	-	-	-	?	23.7µM!
CCCCOC(C)=O	.	.	-	.	.	.
CNC(C)CC1CCCCC1 (stereo not given)	.	.	.	.	-	-
c1ccc(C2c3ccccc3-n3nncc3CN2CC2CCCCC2)cc1 (stereo not given)	.	-	.	-	?	?
CCCCOCCCn1c(N)c(C(=O)OC(C)COC)c2nc3ccccc3nc21 (stereo not given)	?	-	-	?	?	?
CC(CCc1ccccc1)NC(C)C(O)c1ccc(O)cc1 (stereo not given)	-	-	-	-	?	23.1µM!
Nc1ccccc1-c1ccccc1	.	.	-	.	.	.
Cc1cccc(OCCNc2ncccc2[N+](=O)[O-])c1	.	.	.	-	?	?
CC(C)N1CC=C(c2c[nH]c3ccccc23)CC1	?	-	-	-	7.3µM	4.6µM
COc1ccc(CCNCc2ccncc2)cc1OC	?	-	-	-	-	-
Cc1ccc(C(O)(c2ccc(C)c(C)c2)C2CN3CCC2CC3)cc1C (stereo not given)	-	-	.	-86	3.7µM	2.3µM
O=C1NCN(c2ccccc2)C12CCN(C(c1nnnn1C1CCCCC1)C1CC1)CC2 (stereo not given)	.	.	.	-	?	?
O=C(Nc1cc[c]([Sb](=[O])([OH])[OH])cc1)c1ccccc1	.	.	.	.	-	-
COc1ccc(NC(=O)c2cc([N+](=O)[O-])ccc2N2CCNCC2)cc1	-	-	-	-	-	?
c1ccc(CCCN2CCN(CCOC(c3ccccc3)c3ccccc3)CC2)cc1	.	-	-	-	9.2µM	13µM
CCCC[N+]12C3CC(C(CC)[C@H]1O)[C@@H]1C(O)C4(C[C@@H]12)c1ccccc1N(C)C34 (stereo not given in full)	.	.	-	.	?	-[9.04 µM]
CC(C)c1ccc(Oc2cccc3c2S(=O)(=O)N(C2CCCC2)CC(COCc2ccccc2)O3)cc1 (stereo not given)	.	-	.	-	10.3µM	9.2µM
O=C(Nc1ccc(F)c([N+](=O)[O-])c1)c1cccn(Cc2ccccc2)c1=O	.	.	-	.	-	?
SMILES	ELG1 repair inh	Giardia killer	TDP1 inh	IL-1B inflam inh	DT40 TDP1 CPT	TDP1 cell noCPT
CC(C)OP(=O)(OC(C)C)C(Nc1ccc([N+](=O)[O-])cc1)c1cccc([N+](=O)[O-])c1 (stereo not given)	-	-	-	-	?	18µM
CCc1ccc(-n2nc(C)c3c(C(=O)NCCc4ccc(OC)c(OC)c4)cc(C)nc32)cc1	.	.	-	.	18.4µM	18.4µM
OC(O)C(Cl)(Cl)Cl	.	.	-	.	-	-
CCN1C[C@@H]2[C@@H]3C(=O)N(Cc4ccccc4)C(=O)[C@@H]3[C@](CC)(C1=O)N2C(=O)c1ccc(C(C)(C)C)cc1	.	-	.	-	?	?
CCC1CN2CCC1CC2C(O)c1ccnc2ccc(OC)cc12 (stereo not given)	.	.	-	.	?	?
O=C(O)Cn1cc(/C=C2\C(=O)NC(=O)N(Cc3ccco3)C2=O)c2ccccc21	-	-	.	-	0.731µM	?
O=C(Nc1cccc(Cl)c1)OC1CN2CCC1CC2 (stereo not given)	?	-	-	?	5.17µM	5.17µM
c1ccc(-c2[nH]c(-c3ccccc3)[n+](CC3CO3)c2-c2ccccc2)cc1 (stereo not given)	23µM	?	-	-56	5.8µM	10µM
CCCCCc1nc2c(c(=O)c3ccccc3n2C)c(=O)n1C1CCCCCC1	-	-	-	-	21µM	18µM
CCN(CC)C(=O)Oc1cc2c(-c3cc4cccc(OC)c4o3)cc(=O)oc2cc1C	?	?	-	-	16.4µM	23.1µM
CCCN[C@@H]1CCc2c(OC)cccc2[C@@H]1C	.	.	-	.	-	-
CCOC(=O)C1(c2ccccc2)CCN(CCC(=O)Nc2ccccc2OC)CC1	?	-	.	-	21µM	12µM
CC(=O)c1ccc(Oc2nc(C)nc3c2oc2ccccc23)cc1	.	.	-	.	?	?
CSc1ccc(CN2CCN(C(=O)COc3ccc(C)cc3)CC2)cc1	?	-	-	-	?	18.4µM
Cc1ccc(O)cc1C	.	.	-	.	.	.
CCN1CCN(c2ccc(NC(C)=O)cc2Cl)CC1	-	-	-	-	-	-
Clc1cccc(N2Cc3cc(N4CCOCC4)ccc3-n3nncc3C2)c1	.	.	.	-	18.4µM	?
COc1ccc(C2=CC(c3ccc(OC)c(OC)c3)c3c(c4ccccc4oc3=O)O2)cc1OC (stereo not given)	?	-	.	-	?	?
O=C1C(Cl)=C(Cl)C(=O)C(Cl)=C1Cl	.	.	.	.	4.61µM	2.91µM
CCCOP(=O)(OCCC)C(Nc1ccc(C(C)C)cc1)c1ccc([N+](=O)[O-])cc1 (stereo not given)	?	-	-	?	?	16µM
